These results are taken from PubChem BioAssay.

Results filed as inconclusive are left out. Active and inactive are the calls of the source.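 The calls were made as follows, unless noted: active = growth inhibition above 25% in both replicates, a cutoff set 3 SD above the mean; inconclusive = above 25% in only one replicate; inactive = the rest.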

Test [1] is described as follows: Her2 expression decrease, cell viability multiplex – SKBR3 breast tumor cells, AlphaScreen, ATP viability, primary screen (AID 461;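 active = Her2 level under about 52% in both replicate screens, with viability over 70% of control, limit read from the data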;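 as to Her2 level: lower value means less Her2 protein in the cells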;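 as to viability: percent of carrier control wells set as 100% viability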). The settings on record: SKBR3 Her2 protein level, 18-24 h, measured here: SKBR3 viability, ATP luminescence, at 10 µM.
In test [2] the target is Receptor tyrosine-protein kinase erbB-2 (Homo sapiens) (UniProt P04626). The description is as above. The settings on record: 18-24 h, at 10 µM, stronger effect = lower value.
Chain of Receptor tyrosine-protein kinase erbB-2 (Homo sapiens) (P04626 whole entry, looked up): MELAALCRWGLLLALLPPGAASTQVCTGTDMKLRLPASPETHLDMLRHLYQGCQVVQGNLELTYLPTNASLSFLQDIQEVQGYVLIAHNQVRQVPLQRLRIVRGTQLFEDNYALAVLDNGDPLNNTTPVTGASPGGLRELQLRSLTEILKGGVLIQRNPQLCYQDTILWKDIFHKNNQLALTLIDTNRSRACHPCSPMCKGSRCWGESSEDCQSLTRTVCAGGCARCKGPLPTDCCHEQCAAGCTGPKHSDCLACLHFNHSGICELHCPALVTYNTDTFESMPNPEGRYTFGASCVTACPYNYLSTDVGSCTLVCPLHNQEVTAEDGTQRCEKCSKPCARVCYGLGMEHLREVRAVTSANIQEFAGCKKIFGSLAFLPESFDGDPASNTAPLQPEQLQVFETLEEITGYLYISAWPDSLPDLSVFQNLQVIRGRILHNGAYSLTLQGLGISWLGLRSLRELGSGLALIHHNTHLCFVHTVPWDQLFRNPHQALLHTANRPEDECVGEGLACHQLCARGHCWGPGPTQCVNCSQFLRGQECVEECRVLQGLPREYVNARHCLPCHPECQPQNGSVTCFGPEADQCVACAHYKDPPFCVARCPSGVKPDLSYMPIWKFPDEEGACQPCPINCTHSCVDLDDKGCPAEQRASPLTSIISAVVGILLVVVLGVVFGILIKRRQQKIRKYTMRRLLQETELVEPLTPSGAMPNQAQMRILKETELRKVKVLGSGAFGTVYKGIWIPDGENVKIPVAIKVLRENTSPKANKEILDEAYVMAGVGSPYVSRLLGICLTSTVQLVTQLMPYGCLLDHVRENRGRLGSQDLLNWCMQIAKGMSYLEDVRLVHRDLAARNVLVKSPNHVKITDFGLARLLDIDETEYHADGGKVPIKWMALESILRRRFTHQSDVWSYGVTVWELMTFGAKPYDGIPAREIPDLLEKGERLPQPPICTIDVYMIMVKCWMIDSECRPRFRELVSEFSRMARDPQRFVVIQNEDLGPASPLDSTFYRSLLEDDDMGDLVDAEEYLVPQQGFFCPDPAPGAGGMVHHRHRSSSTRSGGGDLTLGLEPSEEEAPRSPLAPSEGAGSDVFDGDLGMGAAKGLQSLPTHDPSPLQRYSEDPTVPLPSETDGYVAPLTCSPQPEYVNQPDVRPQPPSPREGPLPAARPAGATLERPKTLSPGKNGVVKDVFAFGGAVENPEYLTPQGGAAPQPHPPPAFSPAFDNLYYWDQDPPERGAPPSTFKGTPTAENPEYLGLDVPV
Test [3] can be described thus: reduced viability of SK-BR-3 breast cancer cells – cell-based, 24 h, human, pilot screen (AID 572;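 active = viability at or below 10% of carrier control in both of two separate runs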;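 also: compound exposure lasted between 18 and 24 h rather than exactly 24 h; 100% = carrier-treated control wells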). As to conditions: SK-BR-3 viability, CellTiter-Glo luminescence, at 10 µM, stronger effect = lower value.
The nature of test [4]: HUVEC growth inhibition – cell-based, human, primary screen (AID 575;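 active = viability at or below 30% in both replicate assays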;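 also: 100% = median of untreated cell wells with 0.1% DMSO on each plate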). As to conditions: HUVEC proliferation, CellTiter-Glo luminescence, 72 h; at 10 µM; stronger effect = lower value.
A short description of test [5]: H69AR cell proliferation blockers – human, duplicate replicates, primary screen (AID 580;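 active = viability at or under a set limit in both replicates, limit being median viability minus 3 SD, cut at about 48% in these data, passing the limit was not always enough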;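 also: 100% = mean luminescence of untreated wells and 0% = no signal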). As to conditions: H69AR lung tumor cells viability, ATP luminescence, 72 h; at 10 µM; stronger effect = lower value.
Test [6] is described as follows: MRP1 drug-resistance reversers in H69AR cells – cell-based, doxorubicin co-treatment, pilot screen (AID 601;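 active = viability loss from added drug above about 55%, and viability with drug at most 40%, in both replicates, limit read from the data, passing the limit was not always enough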). The settings on record: CellTiter-Glo, 72 h, at 10 µM; for differential viability (reversal): stronger effect = higher value.
The nature of test [7]: yeast transport mutant growth inhibition pilot in 384-well plates, post-Golgi transport modulator project (AID 636; in the data active = inhibition above about 31%). The settings on record: absorbance 615 nm, about 18 h, stronger effect = higher value.
Test [8] can be described thus: growth suppression of yeast trafficking mutant, preliminary HTS, modulators of trafficking downstream of Golgi apparatus project, 1536-format plate, OD 615 nm (AID 637; in the data active = inhibition above about 30%). The settings on record: yeast transport mutant growth, absorbance 615 nm, 18 h; stronger effect = higher value.
Test [9] is described as follows: S. cerevisiae growth inhibition in permissive medium (OD615), pilot counter-assay for S. cerevisiae lifespan shortening project, permissive growth control (AID 705). The settings on record: OD615, 24 h, at 10 µM, stronger effect = higher value.
Test [10] is described as follows: S. cerevisiae growth inhibition in restrictive medium, OD615, pilot screen, restrictive growth control, yeast lifespan reduction project (AID 706;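 active = growth inhibition above a set limit, 3 SD over mean compound inhibition, in both replicates, cut at about 43% in these data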;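 also: modified DeaD lifespan yeast strain shifted to restrictive glucose medium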). The settings on record: OD615, 48 h, at 10 µM, stronger effect = higher value.
The nature of test [11]: doxorubicin toxicity protection in MRP-1 cells – H69AR cells, CellTiter-Glo, duplicate, MRP-1 activator project, pilot screen (AID 807;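 active = viability increase at or above a cutoff of the median across tested compounds plus 3 SD, cut at about 8.5% in these data, passing the limit was not always enough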;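 also: compound pretreatment 18-22 h then 72 h combined with doxorubicin; 0% = doxorubicin alone and 100% = vehicle without doxorubicin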). The settings on record: H69AR viability with doxorubicin, CellTiter-Glo luminescence; at 10 µM; stronger effect = higher value.
Test [12] is described as follows: viability of HCT116 without oncogenic beta-catenin – human colon tumor cells, pilot screen (AID 823;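 active = cell viability at or below a set limit in both duplicate runs, the limit being the all-compound median minus 4 SD, cut at about 23% in these data, passing the limit was not always enough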;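 also: 0% = wells killed by 20 µM Hyamine and 100% = untreated DMSO cell wells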). The settings on record: HCT116 beta-catenin knockout viability, CellTiter-Glo, 60 h; at 10 µM; stronger effect = lower value.
Test [13] in a line: viability of PTEN-null HCT116 cells – cell-based, HCT116 clonal line, CellTiter-Glo, pilot screen (AID 824;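 active = viability at or below 27.92% in each of two runs, the all-compound median minus 4 SD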;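 also: 0% = 20 µM Hyamine control and 100% = vehicle cell control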). The settings on record: HCT116 PTEN-deleted viability, 60 h, at 10 µM, stronger effect = lower value.
The nature of test [14]: RAM pathway blockade in budding yeast – dse1pr::URA3 reporter, 5-FOA selection, pilot screen (AID 869;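 active = inhibition over a set limit, the all-compound mean plus 3 SD, in both replicate runs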;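 also: 0% = DMSO wells with no growth and 100% = 10 µM 1-NA-PP1 with full growth; RAM network block rescues cells from 5-FOA so hits raise OD615 growth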). As to conditions: S. cerevisiae dse1pr::URA3 5-FOA growth, OD615, 2 d; at 10 µM; stronger effect = higher value; strain carries analog-sensitive mutant Cbk1 kinase.
Test [15] in a line: RAM signaling pathway blockade in yeast – S. cerevisiae, Pdr1DBD-CYC8 efflux-inhibited sensitized strain, primary screen (AID 1298;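 active = RAM network inhibition above 8.4% in each of two replicates, 3 SD over the compound average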;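 also: 0% = DMSO untreated cells without growth and 100% = 10 µM 1-NA-PP1 full growth; higher means more yeast growth rescued from 5-FOA killing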). As to conditions: S. cerevisiae cbk1-as DSE1-URA3 strain, 5-FOA growth OD615, 2 d; at 50 µM; stronger effect = higher value.
Setting [16] is: H69AR cells + 2 uM doxorubicin, measured here: viability with 2 uM doxorubicin, stronger effect = lower value.
Where [17] appears, read: H69AR cells, compound alone cytotoxicity.

Consider `CCN1CCN(C(=O)Cn2ncc3ccsc3c2=O)CC1`, for which the viability is 101% in test [1]; 101% (inactive) in test [3]; 89.8% (inactive) in [4]; 97% (inactive) in test [5]; 93% in [6] (setting [16]); 97% in test [6] (setting [17]). For the same molecule, the viability in test [12] is 105% (inactive); in test [13], 101% (inactive). For the same molecule, the Her2 level in test [2] is 110% (inactive). In [6] (H69AR cells + 2 uM doxorubicin), the differential viability (reversal) was 4.04% (inactive). Also, the results for the inhibition in test [7], in test [8] and in test [14] were -3.73% (inactive), 0.5% (inactive) and 1.72% (inactive), respectively. The growth inhibition in test [9] is -0.535% (inactive); in test [10], 2.34% (inactive). Further, the viability increase in test [11] is 1.63% (inactive). In test [15], the RAM network inhibition was 0.51% (inactive).

With `Cc1ccc(C(C)C)c(OCCCN2CC(C)OC(C)C2)c1` (stereo not given), the viability in [1] was 98.5%; in test [3] it was 98.5% (inactive); in test [4], 101% (inactive); in test [5], 89.4% (inactive); in test [6] (setting [16]), 99%; in [6] (setting [17]), 89.4%. Moreover, the viability is 78.5% (inactive) in test [12] and 89.3% (inactive) in test [13]. In addition, in [2], the Her2 level is 85% (inactive). Further, the differential viability (reversal) in test [6] (H69AR cells + 2 uM doxorubicin) is -9.6% (inactive). Besides, the inhibition in test [7] was 75.4% (active); in [8] it was 27.7% (inactive); in [14], 0.705% (inactive). The growth inhibition in [9] was -7.86% (inactive); in test [10] it was -13.4% (inactive). In test [11], the viability increase is -2.59% (inactive). For the same molecule, in test [15], the RAM network inhibition was 1.47% (inactive).

Consider `O=C(NCc1ccco1)C1CCN(c2ccc(N3CCOCC3)nn2)CC1`, for which the viability in test [1] was 86.5%; in [3], 86.5% (inactive); in [4], 91.4% (inactive); in test [5], 83.6% (inactive); in [6] (setting [16]), 80.6%; in [6] (setting [17]), 83.6%. The values for the viability in [12] and in test [13] were 95.2% (inactive) and 97.3% (inactive), respectively. Moreover, in test [2], the Her2 level is 120% (inactive). For the same molecule, the differential viability (reversal) in test [6] (H69AR cells + 2 uM doxorubicin) was 2.94% (inactive). Besides, the values for the inhibition in test [7], in [8] and in test [14] were -0.53% (inactive), -0.83% (inactive) and 0.935% (inactive), respectively. The growth inhibition in test [9] is 0.41% (inactive); in test [10], 5.46% (inactive). Besides, the viability increase in test [11] was -3.71% (inactive). For the same molecule, in test [15], the RAM network inhibition was 4.7% (inactive).

Consider `COc1ccc(N(CC(=O)Nc2ccc3c(c2)OCCO3)S(=O)(=O)c2cccnc2)cc1`, for which the viability was 91% in [1]; 91% (inactive) in [3]; 104% (inactive) in test [4]; 92.5% (inactive) in [5]; 87.5% in test [6] (setting [16]); 92.5% in test [6] (setting [17]). For the same molecule, the figures for the viability in test [12] and in test [13] were 102% (inactive) and 99.7% (inactive), respectively. The Her2 level in test [2] is 108% (inactive). For the same molecule, the differential viability (reversal) in [6] (H69AR cells + 2 uM doxorubicin) was 4.99% (inactive). In addition, the figures for the inhibition in test [7], in test [8] and in test [14] were -5.13% (inactive), -3.83% (inactive) and 1.63% (inactive), respectively. For the same molecule, the figures for the growth inhibition in test [9] and in test [10] were -10.3% (inactive) and 0.75% (inactive), respectively. The viability increase in test [11] was -2.05% (inactive). The RAM network inhibition in test [15] is 4.76% (inactive).

Regarding `O=C(O)C1CC(=O)N(CCOc2ccccc2)C1` (stereo not given), the viability in test [1] was 105%; in test [3], 105% (inactive); in test [4], 111% (inactive); in test [5], 93.9% (inactive); in test [6] (setting [16]) it was 97%; in test [6] (setting [17]) it was 93.9%. Besides, the viability in test [12] was 102% (inactive); in [13] it was 100% (inactive). Also, in test [2], the Her2 level was 126% (inactive). Further, the differential viability (reversal) in [6] (H69AR cells + 2 uM doxorubicin) is -3.07% (inactive). Moreover, the values for the inhibition in [7], in test [8] and in test [14] were -3.51% (inactive), -2.62% (inactive) and 0.69% (inactive), respectively. Moreover, the growth inhibition was 2.4% (inactive) in test [9] and 3.82% (inactive) in test [10]. Further, the viability increase in test [11] was 0.57% (inactive). In test [15], the RAM network inhibition was 1.17% (inactive).
